# Several values for one entry are separate records, joined by “and”; a condition that tells them apart may be missing. Equal entries are not always repeated. Results filed as inconclusive are left out. Activity calls are given as the source filed them. Cut-off read from the data, not from the text of the source, unless noted: active = inhibition above about 80%; inactive = the rest.
# Key:
# [1] = growth inhibition, single agents and combos, LFS_MB_1R, cell-based, cisplatin or BGB combos, synergistic combos for chromothripsis tumors (AID 1671452); conditions: LFS_MB_1R medulloblastoma cells, stronger effect = higher value;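 note: cells exposed for 96 hours before readout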
# [2] = growth inhibition, single agents and combos, CRL2098, cell-based, BGB or cisplatin IC20 combos, synergistic combos for chromothripsis tumors (AID 1671454); conditions: CRL2098 osteosarcoma cells, drug combinations, stronger effect = higher value;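 note: cells exposed for 96 h before readout; 0% = vehicle DMSO and 100% = killing by high DMSO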
# [3] = growth inhibition, single agents and combos, HD-MB03, cell-based, BGB or cisplatin IC20 combos, synergistic combos for chromothripsis tumors (AID 1671455; in the data active = inhibition above about 83%;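 note: 0% = vehicle DMSO and 100% = high DMSO as cytotoxic control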); conditions: HD-MB03 medulloblastoma cells, stronger effect = higher value
# [4] = growth inhibition, single agents and combos, UWB1.289, cell-based, BGB or cisplatin combos, synergistic combos for chromothripsis tumors (AID 1671456); conditions: UWB1.289 ovarian carcinoma cells, stronger effect = higher value;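 note: cells exposed to compound for four days; 0% = vehicle DMSO and 100% = killing by high DMSO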
# [5] = growth inhibition, single agents and combos, LFS_MB_2R, cell-based, cisplatin combos, synergistic combos for chromothripsis tumors (AID 1671457); conditions: LFS_MB_2R medulloblastoma cells, stronger effect = higher value;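 note: cells exposed to compound for four days before readout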
# [6] = growth inhibition, MDA-MB-436, cell-based, BGB or cisplatin combos, synergistic combos for chromothripsis tumors (AID 1671458; call rule not given here;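 note: cells exposed for 96 hours; 0% = vehicle DMSO and 100% = killing by high DMSO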); conditions: MDA-MB-436 breast carcinoma growth inhibition, drug combinations, stronger effect = higher value
# [7] = UWB1.289_BRCA1 ovarian cancer growth, cell-based, BGB or cisplatin combinations (AID 1671459); conditions: UWB1.289 BRCA1 ovarian carcinoma, drug combinations, stronger effect = higher value
# [8] = drug combination toxicity in non-malignant astrocytes – cell-based, BGB or cisplatin IC20 combos, cytotoxicity control for chromothriptic childhood tumor combination screen (AID 1671460); conditions: Human astrocytes, viability inhibition, drug combinations, at 0.5 µM, stronger effect = higher value;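 note: cells exposed to compounds for 96 hours before viability readout; 0% = vehicle and 100% = killing control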
# [9] = BT084 cell growth, single and combined drugs, ICGC_MB145, cisplatin and BGB IC40 combos (AID 1671461); conditions: BT084 medulloblastoma cells, drug combinations, stronger effect = higher value;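 note: cells exposed to drugs for 96 hours; 0% = vehicle DMSO and 100% = high DMSO full killing control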
# [10] = RCMB18 cell growth, single agent and combined, cisplatin and BGB IC40 combos (AID 1671462); conditions: RCMB18 medulloblastoma cells, stronger effect = higher value;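 note: cells exposed to compound for four days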
# [11] = CRL1545 cell growth, single agent and combined, cisplatin and BGB IC20 combos (AID 1671464); conditions: CRL1545 osteosarcoma cells, stronger effect = higher value;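 note: cells exposed to compound for 96 hours before readout; 0% = vehicle DMSO and 100% = high DMSO killing control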
# [12] = tested on: Aerobactin synthetase IucA (Klebsiella pneumoniae); assay: inhibition of K. pneumoniae IucA enzyme – biochemical, Tocris library, absorbance (AID 1345561; call rule not given here;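 note: 100% = enzyme without compound and 0% = no enzyme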); conditions: purified IucA enzyme assay, absorbance (OD) read-out; stronger effect = lower value;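 tested at 8 µM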
# [13] = rescue of PC12 cells from polyQ htt toxicity – LDH release (AID 1610); conditions: PC12 mutant huntingtin toxicity, final LDH at 4 uM, stronger effect = lower value
# [14] = chitosan synthesis blockers in C. neoformans – flow cytometry, Cibacron Brilliant Red staining (AID 1347148; call rule not given here;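 note: compound exposure lasted three days at 37 degrees C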); conditions: Cryptococcus neoformans chitosan, stronger effect = lower value; at 99.1 µM unless noted
# [15] = compounds altering HSF1 focus formation in cells – imaging, Selleck Cancer Library (AID 1347162; in the data active = plate-normalised HSF1 focus index below about 0.46); conditions: human cells, HSF1 nuclear foci imaging, at 10 µM; SSMD: measured here: HSF1 foci SSMD mean; cell count: measured here: cell number; plate-normalised HSF1 focus index: stronger effect = lower value
# [16] = measured here: combination with BGB IC40, at 0.05 µM
# [17] = measured here: combination with cisplatin, at 0.5 µM
# [18] = measured here: combination with cisplatin, at 5 µM
# [19] = measured here: combination with BGB at IC20, at 0.5 µM
# [20] = measured here: combination with cisplatin at IC20, at 0.5 µM
# [21] = measured here: combo with BGB at IC20, at 0.5 µM
# [22] = measured here: combo with cisplatin at IC20, at 0.5 µM
# [23] = measured here: inhibition with BGB combination, at 0.05 µM
# [24] = measured here: inhibition with cisplatin combination, at 0.05 µM
# [25] = measured here: BGB combination, at 0.5 µM
# [26] = measured here: BGB combination, at 5 µM
# [27] = measured here: cisplatin combination, at 0.5 µM
# [28] = measured here: cisplatin combination, at 5 µM
# [29] = BGB combination, concentration series, at 5 µM
# [30] = cisplatin combination, concentration series, at 5 µM
# [31] = measured here: combo with BGB IC20
# [32] = measured here: combo with cisplatin IC20
# [33] = cisplatin combination, at 0.5 µM
# [34] = measured here: BGB IC40 combination 0.05 uM, at 0.05 µM
# [35] = measured here: BGB IC40 combination, at 0.05 µM
# [36] = measured here: with BGB IC20 combination, at 0.5 µM
# [37] = measured here: with cisplatin IC20 combination, at 0.5 µM
structure (smiles),measurement,setting,value
Cn1c(=O)c2[nH]cnc2n(C)c1=O,inhibition,[1]; at 0.5 µM,-21.9% (inactive) and -0.42% (inactive) and -31.4% (inactive)
same,inhibition,[1]; [16],-26.4% and 1.86% and -7.92%
same,inhibition,[1]; [17],-14.9% and -0.619% and -31.4%
same,inhibition,[1]; [18],8.09% and -20.9% and -28.9%
same,inhibition,[2]; at 0.5 µM,-26.5% (inactive) and -30.1% (inactive) and -56.1% (inactive)
same,inhibition,[2]; [19],-30.2% and -27.7% and -48.2%
same,inhibition,[2]; [20],-14.9% and -28.7% and -88%
same,inhibition,[3]; at 0.5 µM,-13.1% (inactive) and -5.07% (inactive) and -0.46% (inactive)
same,inhibition,[3]; [21],-12% and -8.62% and 8.13%
same,inhibition,[3]; [22],-20.1% and -3.43% and -7.86%
same,inhibition,[4]; at 0.5 µM,4.45% (inactive) and -2.98% (inactive) and 2.06% (inactive)
same,inhibition,[4]; [23],-14.7% and -27.6% and -12%
same,inhibition,[4]; [24],-7.61% and -9.15% and -16.4%
same,inhibition,[5]; at 0.5 µM,-18.7% (inactive) and -17.5% (inactive) and -20.5% (inactive)
same,inhibition,[5]; [17],-25.2% and -14.1% and -19.4%
same,inhibition,[5]; [18],-67.2% and -2.43% and -20.9%
same,inhibition,[6]; at 0.5 µM,-17.5% (inactive) and -19.5% (inactive) and -13.6% (inactive)
same,inhibition,[6]; [25],-12% and -14.3% and -17.1%
same,inhibition,[6]; [26],-13.2% and -18.8% and -9.87%
same,inhibition,[6]; [27],-40.2% and -33.9% and -18.2%
same,inhibition,[6]; [28],-36.3% and -17.6% and -0.817%
same,inhibition,[7]; [29],-19.8% and 16.6% and -0.184%
same,inhibition,[7]; at 0.5 µM,-1.02% (inactive) and -1.86% (inactive) and -8.23% (inactive)
same,inhibition,[7]; [30],10.1% and 4.75% and 18.9%
same,inhibition,[8],0.61% (inactive) and -3.23% (inactive) and 6.04% (inactive)
same,inhibition,[8]; [31],-5.91% and -4.46% and 10.7%
same,inhibition,[8]; [32],-10.6% and -12% and 4.82%
same,inhibition,[9]; at 0.5 µM,-52.1% (inactive) and -29.3% (inactive) and -9.65% (inactive)
same,inhibition,[9]; [33],-24.1% and -32.5% and -4.44%
same,inhibition,"[9]; cisplatin combination, at 5 µM",-14.9% and -47.9% and -47.4%
same,inhibition,[9]; [34],-3.16% and -19.9% and 10.3%
same,inhibition,"[9]; single agent, at 5 µM",-10.6% and -25.6% and -15.2%
same,inhibition,[10]; at 0.5 µM,-12.3% (inactive) and -7.91% (inactive) and -23.8% (inactive)
same,inhibition,"[10]; cisplatin combo, at 5 µM",-18.4% and 16.4% and 3.76%
same,inhibition,[10]; [35],-15.1% and -0.46% and -14.9%
same,inhibition,[10]; [17],5.37% and -0.222% and -34.5%
same,inhibition,"[10]; single agent, at 5 µM",-20% and -29.1% and -26.4%
same,inhibition,[11]; at 0.5 µM,2.86% (inactive) and -13.9% (inactive) and -23% (inactive)
same,inhibition,[11]; [36],6.54% and -1.14% and 25.3%
same,inhibition,[11]; [37],-1.22% and -20.4% and -47.1%
same,inhibition,"[11]; single agent, at 0.05 µM",6.84% and 45.8% and 6.98%
same,inhibition,"[11]; single agent, at 5 µM",18.7% and 15.6% and -12.3%
CC[C@H](C)C(=O)O[C@H]1C[C@H](O)C=C2C=C[C@H](C)[C@H](CC[C@@H](O)C[C@@H](O)CC(=O)O)[C@H]21,remaining activity,[12],123% (inactive)
COc1ccccc1N1CCN(CCCNc2cc(=O)n(C)c(=O)n2C)CC1,remaining activity,[12],103% (inactive)
Nc1c2c(nc3ccccc13)CCCC2,normalised LDH release,[13],0.878
same,remaining activity,[12],109% (inactive)
CCn1cc(C(=O)O)c(=O)c2cc(F)c(N3CCNCC3)cc21,inhibition,[1]; at 0.5 µM,16.4% (inactive)
same,inhibition,[1]; [16],-0.695%
same,inhibition,[1]; [17],26.1%
same,inhibition,[1]; [18],22.9%
same,inhibition,[2]; at 0.5 µM,-43.9% (inactive)
same,inhibition,[2]; [19],-32.8%
same,inhibition,[2]; [20],-33.5%
same,inhibition,[3]; at 0.5 µM,-1.96% (inactive)
same,inhibition,[3]; [21],-6.97%
same,inhibition,[3]; [22],4.39%
same,inhibition,[4]; at 0.5 µM,3.04% (inactive)
same,inhibition,[4]; [23],-22.6%
same,inhibition,[4]; [24],-1.67%
same,inhibition,[5]; at 0.5 µM,-18.9% (inactive)
same,inhibition,[5]; [17],-13.2%
same,inhibition,[5]; [18],-11.8%
same,inhibition,[6]; at 0.5 µM,-18.4% (inactive)
same,inhibition,[6]; [25],-12.8%
same,inhibition,[6]; [26],-3.58%
same,inhibition,[6]; [27],-41.9%
same,inhibition,[6]; [28],-18.8%
same,inhibition,[7]; [29],-3.45%
same,inhibition,[7]; at 0.5 µM,2.01% (inactive)
same,inhibition,[7]; [30],12.5%
same,inhibition,[8],5.02% (inactive)
same,inhibition,[8]; [31],10.6%
same,inhibition,[8]; [32],-14.6%
same,inhibition,[9]; at 0.5 µM,-27.2% (inactive)
same,inhibition,[9]; [33],-24.4%
same,inhibition,"[9]; cisplatin combination, at 5 µM",-61.7%
same,inhibition,[9]; [34],-27.3%
same,inhibition,"[9]; single agent, at 5 µM",-32.3%
same,inhibition,[10]; at 0.5 µM,-5.94% (inactive)
same,inhibition,"[10]; cisplatin combo, at 5 µM",-71.7%
same,inhibition,[10]; [35],-15.2%
same,inhibition,[10]; [17],20.7%
same,inhibition,"[10]; single agent, at 5 µM",-42.9%
same,inhibition,[11]; at 0.5 µM,-19.2% (inactive)
same,inhibition,[11]; [36],-33.4%
same,inhibition,[11]; [37],-12.1%
same,inhibition,"[11]; single agent, at 0.05 µM",20.3%
same,inhibition,"[11]; single agent, at 5 µM",24%
NC(N)=NC(=O)c1nc(Cl)c(N)nc1N,remaining activity,[12],101% (inactive)
same,fold fluorescence,[14],7.16 [at 217.7 µM] (inactive)
CNCCCC12CCC(c3ccccc31)c1ccccc12,remaining activity,[12],112% (inactive)
Cc1c(OCC(F)(F)F)ccnc1CS(=O)c1nc2ccccc2[nH]1 (stereo unspecified),remaining activity,[12],87.5% (inactive)
CNC(=O)Oc1ccc2c(c1)[C@]1(C)CCN(C)[C@@H]1N2C,normalised LDH release,[13],0.859
COc1cc2nc(N3CCN(C(=O)c4ccco4)CC3)nc(N)c2cc1OC,remaining activity,[12],96.4% (inactive)
same,fold fluorescence,[14],6.39 [at 130.4 µM] (inactive)
Fc1ccc([C@@H]2CCNC[C@H]2COc2ccc3c(c2)OCO3)cc1,remaining activity,[12],109% (inactive)
CC(=O)O[C@]1(C(C)=O)CC[C@H]2[C@@H]3C=C(C)C4=CC(=O)CC[C@]4(C)[C@H]3CC[C@@]21C,SSMD,[15],0.639
same,cell count,[15],7050
same,plate-normalised HSF1 focus index,[15],1.04 (inactive)
OCCN(CCO)c1nc(N2CCCCC2)c2nc(N(CCO)CCO)nc(N3CCCCC3)c2n1,remaining activity,[12],98% (inactive)
same,fold fluorescence,[14],2.89 (active)
Nc1nc2ccc(OC(F)(F)F)cc2s1,remaining activity,[12],83.1% (inactive)
O=C(c1ccccc1)c1ccc2n1CCC2C(=O)O (stereo unspecified),normalised LDH release,[13],0.828
CC[C@]1(O)C[C@@H]2CN(CCc3c([nH]c4ccccc34)[C@@](C(=O)OC)(c3cc4c(cc3OC)N(C)[C@H]3[C@@](O)(C(=O)OC)[C@H](OC(C)=O)[C@]5(CC)C=CCN6CC[C@]43[C@@H]65)C2)C1,fold fluorescence,[14],15.3 [at 55 µM] (inactive)
COc1ccc2c(c1)c(CC(=O)O)c(C)n2C(=O)c1ccc(Cl)cc1,remaining activity,[12],120% (inactive)
same,fold fluorescence,[14],4.17 [at 139.7 µM] (inactive)
C[C@@H]1C[C@H]2[C@@H]3CCC4=CC(=O)C=C[C@]4(C)[C@@]3(F)[C@@H](O)C[C@]2(C)[C@@]1(O)C(=O)CO,SSMD,[15],1.52
same,cell count,[15],6940
same,plate-normalised HSF1 focus index,[15],1.08 (inactive)
O=C1N=C(O)CN1/N=C/c1ccc(-c2ccc([N+](=O)[O-])cc2)o1,remaining activity,[12],110% (inactive)
same,fold fluorescence,[14],4.66 [at 159.1 µM] (inactive)

# — PubChem BioAssay
